According to PubChem BioAssay (NCI):
Compounds without any hit were thinned out: in the full panel of roughly 83,000, 20% have a hit.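 96-well plates, one dose, 48 hours. Percent growth reported; active if below 10.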 Calls of active or inactive are those of the source.

What was measured:
Assay in all cases: NCI-60 one-dose screen, 48 h (100 = growth as untreated, 0 = no growth, -100 = all killed)
Conditions in all cases: 10 µM unless noted
T-47D breast = system: T-47D breast
BT-549 breast = system: BT-549 breast
MDA-MB-435 melanoma = system: MDA-MB-435 melanoma
SW-620 colon = system: SW-620 colon
MCF7 breast = system: MCF7 breast
HCT-116 colon = system: HCT-116 colon
HCC-2998 colon = system: HCC-2998 colon
KM12 colon = system: KM12 colon

Measured: growth

COc1ccc(/C=N/NC(=O)c2c(N)nn(C)c2Nc2ccccc2)cc1
inactive: T-47D breast 42.4% | BT-549 breast 14% | SW-620 colon 16% | MCF7 breast 17.6% | HCT-116 colon 15% | HCC-2998 colon 59.2%
active: MDA-MB-435 melanoma -31%

NC(N)=NS(=O)(=O)c1ccc(N=Nc2c(N)nn(-c3ccc([N+](=O)[O-])cc3[N+](=O)[O-])c2N)cc1
inactive: T-47D breast 104% | BT-549 breast 123% | MDA-MB-435 melanoma 103% | SW-620 colon 101% | MCF7 breast 96.2% | HCT-116 colon 101% | HCC-2998 colon 113%

Cc1[nH]c(C(=O)Nc2ccc(S(=O)(=O)N3CCCCC3)cc2OCCOCCOCCOCCOCCOCCOCCOCCOCCOc2cc(S(=O)(=O)N3CCCCC3)ccc2NC(=O)c2[nH]c(C)c3c2CCCCC3=O)c2c1C(=O)CCCC2
inactive: MDA-MB-435 melanoma 18% | SW-620 colon 37.6% | MCF7 breast 11%
active: T-47D breast 7.19% | BT-549 breast 2.28% | HCT-116 colon -32.3% | HCC-2998 colon -38.4%

O=C1[C@@H]2Cc3c([nH]c4ccccc34)[C@H](c3ccc(Br)cc3)N2C(=O)CN1C1CCN(Cc2c(Cl)cccc2Cl)CC1
inactive: T-47D breast 88.5% | BT-549 breast 110% | MDA-MB-435 melanoma 100% | SW-620 colon 92.7% | MCF7 breast 68.3% | HCT-116 colon 78.8% | HCC-2998 colon 101%

Cc1[nH]c(C(=O)Nc2ccccc2OCc2cccc(C(=O)NC3CCNC3)c2)c(Cl)c1Cl (stereo unspecified)
inactive: T-47D breast 53.9% | BT-549 breast 83.8%
active: MDA-MB-435 melanoma -53% | SW-620 colon -66.3% | MCF7 breast -73.9% | HCT-116 colon -61.2% | HCC-2998 colon 5.81%

COC(=O)c1cccc(NC2=C(Cl)C(=O)c3nc(C)ccc3C2=O)c1
active: T-47D breast -28.1% | MDA-MB-435 melanoma -38.6% | SW-620 colon 0.0392% | MCF7 breast -35.2%
inactive: BT-549 breast 125% | HCT-116 colon 27.2% | HCC-2998 colon 105%

C#C[C@]1(O)CC[C@H]2[C@@H]3CC=C4c5sc(Nc6cc(C)cc(C)c6)nc5CC[C@]4(C)[C@H]3CC[C@@]21C
active: BT-549 breast -4.65% | SW-620 colon -20.1% | MCF7 breast -52.5% | KM12 colon -7.08%
inactive: T-47D breast 33.8% | MDA-MB-435 melanoma 20.7% | HCT-116 colon 12.5% | HCC-2998 colon 40.2%

CCN(CC)c1ccc(/C=N/NC(=O)c2ccc(S(N)(=O)=O)cc2)cc1
inactive: T-47D breast 26% | BT-549 breast 26.3% | MDA-MB-435 melanoma 33% | SW-620 colon 40.4% | HCT-116 colon 21.5% | HCC-2998 colon 43% | KM12 colon 21%
active: MCF7 breast 7.83%

Cc1nc(N)sc1-c1csc(Nc2ccc(C(F)(F)F)cc2)n1
inactive: MDA-MB-435 melanoma 37.8% | SW-620 colon 20.6% | MCF7 breast 17.3% | HCT-116 colon 20.6% | HCC-2998 colon 21%
active: T-47D breast -0.894% | BT-549 breast -12%

CCOC(=O)c1c(N)c(C#N)cn1Cc1ccc(Cl)cc1Cl
inactive: T-47D breast 78.3% | BT-549 breast 81.8% | SW-620 colon 44.9% | MCF7 breast 59.2% | HCT-116 colon 64% | HCC-2998 colon 73% | KM12 colon 60.1%
active: MDA-MB-435 melanoma -7.54%

CN1CCN(Cc2ccc(NC(=O)c3cncc(C#Cc4cnc5ccc(N)nn45)c3)cc2C(F)(F)F)CC1
active: SW-620 colon 0.667% | MCF7 breast -19.7% | HCT-116 colon 1.19% | KM12 colon 3.48%
inactive: T-47D breast 60.5% | BT-549 breast 38.7% | MDA-MB-435 melanoma 40.5% | HCC-2998 colon 20.7%

O=S(=O)(NCCCNc1nccc(-c2[nH]c(-c3ccccc3)nc2-c2ccc(F)c(O)c2)n1)c1cccc(F)c1
inactive: T-47D breast 73.4% | BT-549 breast 96.4% | MDA-MB-435 melanoma 38% | SW-620 colon 120% | MCF7 breast 78.3% | HCT-116 colon 72.2% | HCC-2998 colon 114% | KM12 colon 88.9%

C=C(C)[C@@H]1CC[C@]2(C(=O)O)CC[C@]3(C)[C@H](CC[C@@H]4[C@@]5(C)C/C(=C/c6ccccn6)C(=O)C(C)(C)[C@@H]5CC[C@]43C)[C@@H]12
inactive: T-47D breast 19% | BT-549 breast 45.8% | MDA-MB-435 melanoma 36.6% | SW-620 colon 27.9% | MCF7 breast 18.7% | HCT-116 colon 13.5% | HCC-2998 colon 31.3% | KM12 colon 30.6%

CCOC(=O)C(=O)Nc1ccc2c(ccn2C(=O)c2cccc(F)c2)c1
inactive: T-47D breast 99.1% | BT-549 breast 88.8% | MDA-MB-435 melanoma 100% | SW-620 colon 98.7% | MCF7 breast 89.6% | HCT-116 colon 102% | HCC-2998 colon 103% | KM12 colon 98.2%

O=C1[C@H]2Cc3c([nH]c4ccccc34)[C@H](c3ccc(Cl)cc3)N2C(=O)CN1C1CCN(CC2CCCCC2)CC1
inactive: T-47D breast 93% | BT-549 breast 70.8% | MDA-MB-435 melanoma 62.3% | SW-620 colon 72.5% | MCF7 breast 16.2% | HCC-2998 colon 53.4% | KM12 colon 62%
active: HCT-116 colon 5.7%

CCNC(=O)Oc1ccc(/C(=C(/C)c2ccc(OC)cc2)c2ccc(OCCN3CCCCCC3)cc2)cc1
active: SW-620 colon -25.9% | MCF7 breast 8.81%
inactive: T-47D breast 26.6% | BT-549 breast 73.3% | MDA-MB-435 melanoma 43.7% | HCT-116 colon 13.4% | HCC-2998 colon 67.9% | KM12 colon 39.6%

O=S(=O)(Oc1ccc(-c2cn3ccoc3n2)cc1)C1CCCCC1
inactive: T-47D breast 95.7% | BT-549 breast 125% | MDA-MB-435 melanoma 98.6% | SW-620 colon 103% | MCF7 breast 87% | HCT-116 colon 89.3% | HCC-2998 colon 113% | KM12 colon 103%

O=C(CCCCCCNC(=O)C(O)(O)C(F)(F)F)Nc1ccc(Br)cc1
inactive: BT-549 breast 19.5% | MCF7 breast 13.7% | KM12 colon 14.1%
active: T-47D breast 8.06% | MDA-MB-435 melanoma 6.63% | SW-620 colon 3.78% | HCT-116 colon -6.77% | HCC-2998 colon 1.89%

N#Cc1c(-c2cccs2)cc(-c2cnccn2)nc1SCC(=O)N/N=C/c1ccc(Cl)cc1
inactive: T-47D breast 93.8% | BT-549 breast 107% | MDA-MB-435 melanoma 103% | SW-620 colon 93.1% | MCF7 breast 84.6% | HCT-116 colon 57.8% | HCC-2998 colon 119% | KM12 colon 96.5%

Fc1cc(F)cc(NNC(=S)c2ccccc2)c1
inactive: BT-549 breast 17.8% | MDA-MB-435 melanoma 64% | SW-620 colon 58% | MCF7 breast 37.5% | HCT-116 colon 20.9% | HCC-2998 colon 87% | KM12 colon 49.1%
active: T-47D breast -2.7%

O=C(CCCCCCN1CC(=O)N2[C@@H](C3CC3)c3[nH]c4ccccc4c3C[C@H]2C1=O)NO
inactive: T-47D breast 66.1% | BT-549 breast 104% | MDA-MB-435 melanoma 40.3% | SW-620 colon 61.2% | MCF7 breast 39.9% | HCT-116 colon 33.4% | HCC-2998 colon 108% | KM12 colon 84.2%

CN1CCN(c2ccc(Nc3nc(NCCNC(=O)c4ccccc4)c4sccc4n3)cc2)CC1
active: HCT-116 colon 0.236%
inactive: T-47D breast 18.1% | BT-549 breast 58.8% | MDA-MB-435 melanoma 59.3% | SW-620 colon 49.1% | MCF7 breast 25.7% | HCC-2998 colon 84% | KM12 colon 59.6%

Cc1csc(/N=C(N)/N=C(\N)c2cccnc2)n1
inactive: T-47D breast 85.5% | BT-549 breast 77.6% | SW-620 colon 53.2% | MCF7 breast 82.1% | HCT-116 colon 55.1% | HCC-2998 colon 90.2% | KM12 colon 48.8%
active: MDA-MB-435 melanoma 6%

CCCCc1nc2c(N)nc3ccccc3c2n1Cc1ccc(OC)cc1
inactive: T-47D breast 65.3% | BT-549 breast 72% | MDA-MB-435 melanoma 84% | SW-620 colon 68.6% | MCF7 breast 59.7% | HCT-116 colon 32.5% | HCC-2998 colon 85.5% | KM12 colon 83.1%

COc1cc2c3c(cc4c5c(ccc4c3c1OC)OCO5)N(CCN(C)C)C2=O
active: T-47D breast -5.03% | BT-549 breast -6.3% | MDA-MB-435 melanoma -18.5% | SW-620 colon 7.13% | MCF7 breast 0.153% | HCT-116 colon -12.2% | HCC-2998 colon -45.3% | KM12 colon 8.95%

Fc1ccc(-c2cn3c(-c4c[nH]c5ccc(Br)cc45)csc3n2)cc1
inactive: T-47D breast 66.3% | BT-549 breast 95.4% | MDA-MB-435 melanoma 83.1% | SW-620 colon 81.4% | MCF7 breast 60.9% | HCT-116 colon 73.8% | HCC-2998 colon 100% | KM12 colon 66.5%

N#Cc1nc(-c2ccc(Cl)cc2)oc1N1CCC(S(=O)(=O)N2CCOCC2)CC1
inactive: T-47D breast 103% | BT-549 breast 103% | MDA-MB-435 melanoma 99% | SW-620 colon 95.9% | MCF7 breast 94.3% | HCT-116 colon 101% | HCC-2998 colon 102% | KM12 colon 105%

Cc1ccc(C(=O)CSc2nnc(-c3ccc(-c4ccc(Cl)cc4)nc3C)o2)cc1
inactive: T-47D breast 92.1% | BT-549 breast 107% | MDA-MB-435 melanoma 103% | SW-620 colon 103% | MCF7 breast 81% | HCT-116 colon 98.1% | HCC-2998 colon 103% | KM12 colon 97.2%

Cc1ccc2c(n1)C(=O)C(Cl)=C(Nc1ccccc1C(=O)OC(C)(C)C)C2=O
active: T-47D breast -25.2% | SW-620 colon -28.3% | MCF7 breast -60.1% | HCT-116 colon -84.6%
inactive: BT-549 breast 38.6% | MDA-MB-435 melanoma 84.7% | HCC-2998 colon 92.3% | KM12 colon 99.1%

Cn1cc(-c2cc3ncnc(Nc4ccc(NC(=O)Nc5cc(C(C)(C)C)on5)cc4)c3s2)cn1
inactive: BT-549 breast 16.4% | MDA-MB-435 melanoma 17.5% | SW-620 colon 24.4% | MCF7 breast 18.5% | HCT-116 colon 12.7% | HCC-2998 colon 74.1% | KM12 colon 15.7%
active: T-47D breast 1.81%

COc1ccc(C(=NNS(=O)(=O)c2ccc(C)cc2)c2ccccc2)cc1OC
inactive: T-47D breast 90% | BT-549 breast 112% | MDA-MB-435 melanoma 106% | SW-620 colon 101% | MCF7 breast 91.4% | HCT-116 colon 96.3% | HCC-2998 colon 102% | KM12 colon 105%
